Assay results as given in PubChem BioAssay (Tox21).
Inconclusive results are not listed. Active and inactive are the calls of the source. Unless noted, the call rests on the fitted dose curve; in most records, active means well fitted curve in the direction sought with a large enough effect in the repeat runs; inconclusive means weak or mixed curves; inactive means no such curve, though single readings can be large; an effect the other way counts as inactive or inconclusive.

Assays:
[1] = qHTS assay to identify small molecule agonists of the peroxisome proliferator-activated receptor delta (PPARd) signaling pathway - cell viability counter screen (AID 743211); further: nearly all actives have a fitted effect of over 55% in size
How it was run: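 qHTS cell viability: PPARd-bla HEK293H; 17 h cpd, 37C; CellTiter-Glo, luminescence at 30 min RT.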

[2] = molecular target: Peroxisome proliferator-activated receptor delta (Homo sapiens) (UniProt Q03181); test: qHTS assay to identify small molecule agonists of the peroxisome proliferator-activated receptor delta (PPARd) signaling pathway (AID 743212; calls by dose curve)
How it was run: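 Steps: seed PPARd-bla HEK293H cells; incubate 5 h, 37 C, 5% CO2; add compounds in DMSO; incubate, 37 C; add LiveBLAzer B/G FRET substrate; hold 2 h at room temperature; measure fluorescence.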

[3] = qHTS assay to identify small molecule antagonists of the peroxisome proliferator-activated receptor delta (PPARd) signaling pathway - cell viability counter screen (AID 743213); further: nearly all actives have a fitted effect of over 50% in size
How it was run: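 In this counter screen, HEK293H cells carrying a UAS-beta-lactamase reporter are co-treated with test compounds and 300 nM L165041 (final) for 17 h at 37 C; cell viability is quantified by CellTiter-Glo luminescence.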

[4] = molecular target: Peroxisome proliferator-activated receptor delta (Homo sapiens) (UniProt Q03181); test: qHTS assay to identify small molecule antagonists of the peroxisome proliferator-activated receptor delta (PPARd) signaling pathway (AID 743215; active means well fitted inhibition curve with a large enough effect in the signal ratio in the repeat runs, not every such curve was filed as active; the % refers to the signal ratio;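 further: cells stimulated with agonist L165041 at 300 nM final during compound exposure; series mostly up to about 62 µM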)
How it was run: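 HEK293H GeneBLAzer PPARd UAS-bla reporter cells; cpd + L165041 300 nM final, 17 h 37 C; LiveBLAzer B/G FRET substrate 2 h RT; fluorescence intensity read-out. Antagonist mode.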

[5] = molecular target: Bile acid receptor (Homo sapiens) (UniProt Q96RI1); test: qHTS assay to identify small molecule antagonists of the farnesoid-X-receptor (FXR) signaling pathway (AID 743217; active means well fitted inhibition curve with a large enough effect in the signal ratio in the repeat runs, not every such curve was filed as active; the % refers to the signal ratio)
How it was run: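 Read-out: beta-lactamase FRET fluorescence (LiveBLAzer B/G substrate, 2 h, room temperature) in GeneBLAzer FXR-UAS-bla HEK 293T cells. Compounds were co-dosed with 50 uM chenodeoxycholic acid (final) and incubated 16 h at 37 °C.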

[6] = qHTS assay to identify small molecule agonists of the farnesoid-X-receptor (FXR) signaling pathway - cell viability counter screen (AID 743218); further: nearly all actives have a fitted effect of over 45% in size
How it was run: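 Luminescence from CellTiter-Glo, read after 30 min at RT, reports viability of GeneBLAzer FXR-UAS-bla HEK 293T cells treated 16 h with compounds in the wells used for the beta-lactamase reporter.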

[7] = molecular target: Bile acid receptor (Homo sapiens) (UniProt Q96RI1); test: qHTS assay to identify small molecule agonists of the farnesoid-X-receptor (FXR) signaling pathway (AID 743220; active means well fitted activation curve with a large enough effect in the signal ratio in the repeat runs, not every such curve was filed as active; the % refers to the signal ratio)
How it was run: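 FXR-UAS-bla HEK 293T cells carrying a UAS-driven beta-lactamase reporter were plated for 5 h at 37C/5% CO2, then exposed to DMSO-dissolved Tox21 10K compounds for 16 h at 37C. A LiveBLAzer B/G FRET substrate was loaded for 2 h at room temperature before fluorescence reading.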

[8] = molecular target: Vitamin D3 receptor (Homo sapiens) (UniProt P11473); test: qHTS assay to identify small molecule agonists of the vitamin D receptor (VDR) signaling pathway (AID 743222; calls by dose curve)
How it was run: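 Beta-lactamase reporter readout (LiveBLAzer B/G FRET, 2 h RT) in VDR-bla cells after 16 h compound treatment at 37C, 5% CO2; cells pre-incubated 4 h before pin transfer of DMSO solutions.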

[9] = molecular target: Vitamin D3 receptor (Homo sapiens) (UniProt P11473); test: qHTS assay to identify small molecule antagonists of the vitamin D receptor (VDR) signaling pathway (AID 743223; active means well fitted inhibition curve with a large enough effect in the signal ratio in the repeat runs, not every such curve was filed as active; the % refers to the signal ratio)
How it was run: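 Reporter line VDR-bla; stimulus 1alpha,25-(OH)2 vitamin D3, 3 nM final; compound co-addition, 16 h 37C/5% CO2; LiveBLAzer B/G substrate 2 h RT; fluorescence intensity.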

[10] = qHTS assay to identify small molecule agonists of the vitamin D receptor (VDR) signaling pathway - cell viability counter screen (AID 743224); further: series mostly up to about 63 µM; nearly all actives have a fitted effect of over 50% in size
How it was run: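 Cytotoxicity counter screen: VDR-bla cells, 16 h compound exposure at 37C, 5% CO2; CellTiter-Glo luminescence, 30 min RT, same wells as bla read.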

[11] = qHTS assay to identify small molecule antagonists of the vitamin D receptor (VDR) signaling pathway - cell viability counter screen (AID 743225); further: nearly all actives have a fitted effect of over 50% in size
How it was run: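 Parallel cytotoxicity test: VDR-UAS-bla HEK 293T, 3 nM (final) 1-alpha,25-dihydroxyvitamin D3 with test compound, 16 h, 37C. Endpoint is CellTiter-Glo luminescence in the same wells.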

[12] = qHTS assay to identify small molecule agonists of the NFkB signaling pathway - cell viability counter screen (AID 1159515; calls by dose curve; further: series mostly up to about 61 µM; nearly all actives have a fitted effect of over 55% in size)
How it was run: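 ME-180 NFkB-bla cells, 2,000/well; overnight attach; compound 5 hr, 37 C/5% CO2; LiveBLAzer substrate 1.5 hr RT; then CellTiter-Glo in same wells, 30 min RT, luminescence read.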

[13] = qHTS assay to identify small molecule agonists of the endoplasmic reticulum stress response signaling pathway (AID 1159516; active means well fitted activation curve with a large enough effect in the signal ratio in the repeat runs, not every such curve was filed as active; the % refers to the signal ratio)
How it was run: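 HeLa ESRE-bla reporter line; cpd 5 h, 37 C/5% CO2; LiveBLAzer B/G FRET substrate 2 h RT; ex 405, em 460/530 nm.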

[14] = qHTS assay to identify small molecule agonists of the endoplasmic reticulum stress response signaling pathway - cell viability counter screen (AID 1159517; calls by dose curve;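 further: HeLa cells carrying an ER stress response element beta-lactamase reporter; series mostly up to about 61 µM; nearly all actives have a fitted effect of over 50% in size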)
How it was run: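 After overnight attachment, ESRE-bla HeLa cells were treated with Tox21 library compounds for 5 hr. CellTiter-Glo luminescence, read 30 min post-addition at room temperature, reported viability.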

[15] = qHTS assay to identify small molecule antagonists of the retinoid-related orphan receptor gamma (ROR-gamma) signaling pathway - cell viability counter screen (AID 1159520); further: nearly all actives have a fitted effect of over 50% in size
How it was run: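 Cytotoxicity was read from cellular ATP (CellTiter-Glo luminescence) after 16 hr at 37 C with 1 uM doxycycline induction. The inducer was added 2 hr after compound transfer to Tet-on ROR gamma CHO cells.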

[16] = molecular target: Nuclear receptor ROR-gamma (Homo sapiens) (UniProt P51449); test: qHTS assay to identify small molecule antagonists of the retinoid-related orphan receptor gamma (ROR-gamma) signaling pathway (AID 1159521)
How it was run: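 Decreased RORE-driven luciferase luminescence indicates antagonism. Tet-on RORγ CHO cells received compound, then 1 uM final doxycycline 2 h later; signal read after 16 h incubation.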

[17] = qHTS assay to identify small molecule agonists of the AP-1 signaling pathway - cell viability counter screen (AID 1159525; calls by dose curve; further: nearly all actives have a fitted effect of over 55% in size)
How it was run: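 Intracellular ATP by Cell Titer Glo luminescence (30 min, RT) in the same ME-180 AP-1-bla wells after the 5 h compound exposure at 37 °C. Normalised to tetra n-octyl ammonium bromide and DMSO controls.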

[18] = qHTS assay to identify small molecule agonists of the AP-1 signaling pathway (AID 1159526; calls by dose curve)
[19] = qHTS assay to identify small molecule antagonists of the farnesoid-X-receptor (FXR) signaling pathway - cell viability counter screen (AID 743221; active means well fitted cell-killing curve with a large enough effect in the repeat runs, not every such curve was filed as active; further: nearly all actives have a fitted effect of over 50% in size)
How it was run: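 After a 5 h settling period, FXR-bla HEK 293T cells receive compound and chenodeoxycholic acid (50 uM final) and incubate 16 h at 37 C; CellTiter-Glo luminescence, read after 30 min at room temperature, reports cell viability.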

Measured: Potency

Sequence of Peroxisome proliferator-activated receptor delta (Homo sapiens) (Q03181 whole entry, looked up): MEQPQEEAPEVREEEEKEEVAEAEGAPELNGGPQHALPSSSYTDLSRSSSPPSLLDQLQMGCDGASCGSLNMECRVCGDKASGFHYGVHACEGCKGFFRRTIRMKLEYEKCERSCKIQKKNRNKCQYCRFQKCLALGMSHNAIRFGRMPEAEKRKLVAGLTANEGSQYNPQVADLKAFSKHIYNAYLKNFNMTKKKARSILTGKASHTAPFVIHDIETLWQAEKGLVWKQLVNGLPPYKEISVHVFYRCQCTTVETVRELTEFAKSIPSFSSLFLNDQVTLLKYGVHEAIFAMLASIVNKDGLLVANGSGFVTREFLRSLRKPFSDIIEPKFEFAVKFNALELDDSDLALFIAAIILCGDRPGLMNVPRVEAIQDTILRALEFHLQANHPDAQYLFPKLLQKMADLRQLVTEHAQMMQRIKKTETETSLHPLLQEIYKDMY
Sequence of Bile acid receptor (Homo sapiens) (Q96RI1 whole entry, looked up): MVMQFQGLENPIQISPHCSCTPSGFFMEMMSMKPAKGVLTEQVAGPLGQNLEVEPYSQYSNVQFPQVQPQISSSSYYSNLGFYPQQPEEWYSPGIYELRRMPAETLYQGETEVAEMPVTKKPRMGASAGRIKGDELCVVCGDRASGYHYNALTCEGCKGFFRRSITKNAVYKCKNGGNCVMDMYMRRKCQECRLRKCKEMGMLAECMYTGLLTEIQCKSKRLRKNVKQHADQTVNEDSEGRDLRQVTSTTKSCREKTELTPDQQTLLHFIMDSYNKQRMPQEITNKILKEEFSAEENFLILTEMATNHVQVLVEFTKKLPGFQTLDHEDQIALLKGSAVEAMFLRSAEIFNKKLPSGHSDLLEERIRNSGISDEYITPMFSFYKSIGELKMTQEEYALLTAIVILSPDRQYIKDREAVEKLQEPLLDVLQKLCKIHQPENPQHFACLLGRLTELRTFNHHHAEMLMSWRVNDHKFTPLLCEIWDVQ
Sequence of Vitamin D3 receptor (Homo sapiens) (P11473 whole entry, looked up): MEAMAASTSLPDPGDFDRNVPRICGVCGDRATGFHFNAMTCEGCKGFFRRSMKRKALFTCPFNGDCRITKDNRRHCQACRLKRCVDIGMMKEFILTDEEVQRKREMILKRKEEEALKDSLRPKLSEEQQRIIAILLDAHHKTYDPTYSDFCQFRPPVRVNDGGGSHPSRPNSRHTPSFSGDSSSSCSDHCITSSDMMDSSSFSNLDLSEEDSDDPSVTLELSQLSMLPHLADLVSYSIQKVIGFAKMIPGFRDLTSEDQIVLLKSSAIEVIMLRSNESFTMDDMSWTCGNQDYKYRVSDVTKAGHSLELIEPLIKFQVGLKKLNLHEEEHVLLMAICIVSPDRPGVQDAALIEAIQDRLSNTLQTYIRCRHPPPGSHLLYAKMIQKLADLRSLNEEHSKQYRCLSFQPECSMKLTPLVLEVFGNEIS

O=S(=O)(O)c1ccc(N=Nc2c(O)ccc3cc(S(=O)(=O)O)ccc23)cc1
not listed: [19]
inactive: all other assays above

OCc1cccc(Oc2ccccc2)c1
inactive: all assays above

C=C(C)[C@H]1CC=C(C)C(=O)C1
not listed: [2] | [4] | [5] | [7]
inactive: all other assays above

COc1cc(OC)c(C(=O)CCCN2CCCC2)c(OC)c1
not listed: [5] | [7]
inactive: all other assays above

CC1(C)OC[C@@H]2O[C@@]3(C(=O)O)OC(C)(C)O[C@H]3[C@@H]2O1
not listed: [2] | [4] | [5] | [7] | [19]
inactive: all other assays above

CC(=O)CCC=C(C)C
not listed: [5] | [7]
inactive: all other assays above

CCCCCCO
not listed: [2] | [4] | [5] | [7]
inactive: all other assays above

CC(C)CC(C)O (stereo unspecified)
not listed: [19]
inactive: all other assays above

NCCN1CCNCC1
not listed: [5] | [7]
inactive: all other assays above

OC1C(O)C(O)C(O)C(O)C1O (stereo unspecified)
inactive: all assays above

CCCOC(=O)c1ccccc1
not listed: [5] | [7]
inactive: all other assays above

CNC(=O)Oc1ccc2c(c1)[C@]1(C)CCN(C)[C@@H]1N2C
inactive: all assays above

C=Cc1ccc(C)cc1
not listed: [4] | [5] | [7] | [19]
inactive: all other assays above

Cc1ccc([N+](=O)[O-])cc1S(=O)(=O)O
not listed: [4] | [5] | [7]
inactive: all other assays above

CC(C)(C#N)c1cc(Cn2cncn2)cc(C(C)(C)C#N)c1
not listed: [2] | [4]
inactive: all other assays above

COc1ccccc1OCC(O)CO (stereo unspecified)
not listed: [4] | [5] | [7]
inactive: all other assays above

C=CC(=O)OCCC(=O)O
not listed: [2] | [4] | [5] | [7]
inactive: all other assays above

O=C(O)c1ccc(S(=O)(=O)N(Cl)Cl)cc1
not listed: [2] | [4]
inactive: all other assays above
